In PubChem BioAssay (Tox21):
Records with an inconclusive call do not appear. Calls of active or inactive are those of the source. Unless noted, the call rests on the fitted dose curve; in most records, active means well fitted cell-killing curve with a large enough effect in the repeat runs; inconclusive means weak or mixed curves; inactive means flat fitted curve, though single readings scatter.

Tested on: not listed separately
Experiment: qHTS assay to identify small molecule antagonists of the estrogen receptor beta (ER-beta) signaling pathway - cell viability counter screen (AID 1259382); further: nearly all actives have a fitted effect of over 55% in size; further: potency means the concentration at half of the fitted maximal effect;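 on activity change, negative = cytotoxicity: HEK293T cells carrying ER-beta-UAS-bla reporter stimulated with estradiol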
Conditions: ER-beta-UAS-bla HEK293T viability, CellTiter-Glo luminescence, 16 h; series mostly up to 92.4 µM; activity change, negative = cytotoxicity: at the top concentration
In short: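 Cytotoxicity counter screen multiplexed with the beta-lactamase antagonist assay: GripTite HEK293T ER-beta-bla cells were treated 16 hr with test chemicals in the presence of 1nM 17-beta-estradiol, and viability was measured by CellTiter-Glo.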
On the % scale 0 is the no-effect control and ±100 the full control effect.

| SMILES | Potency | activity change, negative = cytotoxicity |
| --- | --- | --- |
| CC(C)(C)CC(C)(C)c1ccc(O)c(Cc2ccc(Cl)cc2Cl)c1 | 29.8 µM (active) | – |
| Nc1nc2ccccc2n1Cc1ccc(F)cc1 | – | -9.63% [at 42.5 µM] (inactive) |
| O=[N+]([O-])c1cc([N+](=O)[O-])c2ccc(S(=O)(=O)O)cc2c1O | – | 5.87% (inactive) |
| C[C@H](CCC(=O)O)[C@H]1CC[C@H]2[C@@H]3CC[C@@H]4C[C@H](O)CC[C@]4(C)[C@H]3CC[C@]12C | 19.3 µM (active) | – |
| O=C(Oc1ccccc1)c1ccccc1C(=O)Oc1ccccc1 | – | -1.3% (inactive) |
| Cc1ccc(O)c(C(C)(C)C)c1 | inactive | – |
| C/C=C1/C(=O)C[C@H]2[C@@H]3CCC4=CC(=O)CC[C@]4(C)[C@H]3CC[C@]12C | – | -13.5% (inactive) |
| CC1=NC(C)OC1C (stereo unspecified) | – | 6.6% (inactive) |
| C[n+]1cc2c3c(ccc2c2ccc4cc5c(cc4c21)OCO5)OCO3 | 3.66 µM (active) | – |
| CN(C)c1ccc(C2(c3ccc(N(C)C)cc3)OC(=O)c3cc(N(C)C)ccc32)cc1 | – | -6.56% (inactive) |
| CCCC(C)c1ccccc1O (stereo unspecified) | – | -0.912% (inactive) |
| CCOC(=O)c1nc(C(Cl)(Cl)Cl)n(-c2ccc(Cl)cc2Cl)n1 | 61.1 µM (active) | – |
| OCCN1CCN(CC/C=C2/c3ccccc3Sc3ccc(C(F)(F)F)cc32)CC1 | 26.6 µM (active) | – |
| CNc1ccc(O)cc1 | 61 µM (active) | – |
| NC(=O)CC[C@@H]1NC(=O)[C@H](Cc2ccccc2)NC(=O)[C@H](Cc2ccc(O)cc2)NC(=O)CCSSC[C@@H](C(=O)N2CCC[C@H]2C(=O)N[C@@H](CCCN=C(N)N)C(=O)NCC(N)=O)NC(=O)[C@H](CC(N)=O)NC1=O | – | 7.32% [at 42.5 µM] (inactive) |
| O=C(OCC1CO1)C1CCCCC1C(=O)OCC1CO1 (stereo unspecified) | – | -1.44% (inactive) |
| Clc1ccc(C(Cn2ccnc2)OCc2ccc(Sc3ccccc3)cc2)c(Cl)c1 (stereo unspecified) | – | -7.65% [at 42.5 µM] (inactive) |
| CCN(C(=O)N(CC)c1ccccc1)c1ccccc1 | – | -6.14% (inactive) |
| CC1(C)CCC(C)(C)c2cc(C(=O)Nc3ccc(C(=O)O)cc3)ccc21 | – | -15.9% (inactive) |
| CN(C)CCCOC1(Cc2ccccc2)CCCCCC1 | – | -14.1% [at 42.5 µM] (inactive) |
| Cc1cc2c(cc1C(F)(F)F)N(C(=O)Nc1ccc(Oc3cccnc3C)nc1)CC2 | – | -17.7% (inactive) |
| CCN(C(=O)c1cc(C)cc(OC[C@H](C)Nc2ccncc2)c1)C(C)C | – | 1.16% [at 42.5 µM] (inactive) |
| CCCCCCCCCCCC[N+](C)(C)CCCCCCCCCCCC | 21.7 µM (active) | – |
| CCCCN1C(=O)[C@@H]([C@H](O)C2CCCCC2)NC(=O)C12CCN(Cc1ccc(Oc3ccc(C(=O)O)cc3)cc1)CC2 | – | -14.8% (inactive) |
| CS(=O)(=O)CCNCc1ccc(-c2ccc3ncnc(Nc4ccc(OCc5cccc(F)c5)c(Cl)c4)c3c2)o1 | 13.3 µM (active) | – |
| O=C(O)c1cc(O)c2c(c1)C(=O)c1cccc(O)c1C2=O | – | -10.2% (inactive) |
| O=CC=C(c1ccccc1)c1ccccc1 | 27.5 µM (active) | – |
| O=C(Nc1cccc([N+](=O)[O-])c1)c1cc2ccccc2cc1O | 0.77 µM (active) | – |
| Oc1c(Cl)cc(Cl)c2cccnc12 | 11.9 µM (active) | – |

Target: Estrogen receptor (Homo sapiens) (UniProt P03372)
Experiment: qHTS assay to identify small molecule agonists of the estrogen receptor alpha (ER-alpha) signaling pathway in the presence of an antagonist (AID 1259383; calls by dose curve; further: top concentration of the series differs between compounds; nearly all actives have a fitted effect of over 15% in size)
Conditions: VM7Luc4E2 cells, ERE-luciferase, +ICI-182,780, 22 h; series mostly up to 92.4 µM; activation: at the top concentration
In short: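 Agonist-mode confirmation in the presence of the ER antagonist ICI-182,780 at 10.0nM final. Breast-derived VM7Luc4E2 reporter cells were exposed to compounds for 22hr, and ERE-driven luciferase was quantified by luminescence.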

Sequence of Estrogen receptor (Homo sapiens) (P03372 whole entry, looked up): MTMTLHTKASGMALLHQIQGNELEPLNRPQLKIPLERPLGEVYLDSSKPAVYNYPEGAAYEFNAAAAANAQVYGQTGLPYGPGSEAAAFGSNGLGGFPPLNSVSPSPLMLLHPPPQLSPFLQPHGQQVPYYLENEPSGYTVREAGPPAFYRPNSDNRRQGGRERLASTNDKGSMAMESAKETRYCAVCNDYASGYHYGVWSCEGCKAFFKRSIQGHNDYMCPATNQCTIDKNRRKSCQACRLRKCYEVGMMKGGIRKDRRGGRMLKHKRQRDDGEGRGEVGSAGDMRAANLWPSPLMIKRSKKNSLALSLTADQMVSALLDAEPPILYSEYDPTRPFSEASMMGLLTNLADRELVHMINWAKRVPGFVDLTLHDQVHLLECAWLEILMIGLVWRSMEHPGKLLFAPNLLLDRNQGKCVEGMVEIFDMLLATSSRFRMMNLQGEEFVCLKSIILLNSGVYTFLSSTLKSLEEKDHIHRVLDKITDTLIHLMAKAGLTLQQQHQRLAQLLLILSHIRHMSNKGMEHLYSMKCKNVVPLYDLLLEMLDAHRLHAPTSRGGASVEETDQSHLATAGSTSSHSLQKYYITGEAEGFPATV

| SMILES | activation | Potency |
| --- | --- | --- |
| CC(C)(C)CC(C)(C)c1ccc(O)c(Cc2ccc(Cl)cc2Cl)c1 | -9.77% [at 42.5 µM] (inactive) | – |
| Nc1nc2ccccc2n1Cc1ccc(F)cc1 | -11.3% [at 42.5 µM] (inactive) | – |
| N/C(=N\N=C\c1ccc(Cl)cc1)N/N=C/c1ccc(Cl)cc1 | 7.93% [at 42.5 µM] (inactive) | – |
| C[C@H](CCC(=O)O)[C@H]1CC[C@H]2[C@@H]3CC[C@@H]4C[C@H](O)CC[C@]4(C)[C@H]3CC[C@]12C | – | inactive |
| CCOc1ccc2nc3cc(N)ccc3c(N)c2c1 | 0.365% [at 42.5 µM] (inactive) | – |
| O=C(Oc1ccccc1)c1ccccc1C(=O)Oc1ccccc1 | -2.5% (inactive) | – |
| C/C=C1/C(=O)C[C@H]2[C@@H]3CCC4=CC(=O)CC[C@]4(C)[C@H]3CC[C@]12C | -5.28% (inactive) | – |
| CC1=NC(C)OC1C (stereo unspecified) | -0.274% (inactive) | – |
| CN(C)c1ccc(C2(c3ccc(N(C)C)cc3)OC(=O)c3cc(N(C)C)ccc32)cc1 | -1.39% (inactive) | – |
| CCCC(C)c1ccccc1O (stereo unspecified) | 4.78% (inactive) | – |
| CCOC(=O)c1nc(C(Cl)(Cl)Cl)n(-c2ccc(Cl)cc2Cl)n1 | -2.87% (inactive) | – |
| OCCN1CCN(CC/C=C2/c3ccccc3Sc3ccc(C(F)(F)F)cc32)CC1 | 0.198% [at 42.5 µM] (inactive) | – |
| CC(C)(C)C1CCC(CC2=C(O)c3ccccc3C(=O)C2=O)CC1 (stereo unspecified) | -0.131% [at 42.5 µM] (inactive) | – |
| O=C1C=CC(=O)N1c1ccc(Cc2ccc(N3C(=O)C=CC3=O)cc2)cc1 | -2.22% (inactive) | – |
| Clc1ccc(C(Cn2ccnc2)OCc2ccc(Sc3ccccc3)cc2)c(Cl)c1 (stereo unspecified) | -0.609% [at 42.5 µM] (inactive) | – |
| CC1(C)CCC(C)(C)c2cc(C(=O)Nc3ccc(C(=O)O)cc3)ccc21 | 2.6% (inactive) | – |
| CN(C)CCCOC1(Cc2ccccc2)CCCCCC1 | -2.12% [at 42.5 µM] (inactive) | – |
| COc1cccc2c1C(=O)c1c(O)c3c(c(O)c1C2=O)C[C@@](O)(C(=O)CO)C[C@@H]3O[C@H]1C[C@H](N)[C@H](O[C@@H]2CCCCO2)[C@H](C)O1 | 0.461% [at 42.5 µM] (inactive) | – |
| Cc1cc2c(cc1C(F)(F)F)N(C(=O)Nc1ccc(Oc3cccnc3C)nc1)CC2 | -0.818% (inactive) | – |
| CCCCCCCCCCCC[N+](C)(C)CCCCCCCCCCCC | -15.9% (inactive) | – |
| CCCCN1C(=O)[C@@H]([C@H](O)C2CCCCC2)NC(=O)C12CCN(Cc1ccc(Oc3ccc(C(=O)O)cc3)cc1)CC2 | -1.18% (inactive) | – |
| CS(=O)(=O)CCNCc1ccc(-c2ccc3ncnc(Nc4ccc(OCc5cccc(F)c5)c(Cl)c4)c3c2)o1 | -1.89% [at 42.5 µM] (inactive) | – |
| O=C(O)c1cc(O)c2c(c1)C(=O)c1cccc(O)c1C2=O | 2.89% (inactive) | – |
| O=CC=C(c1ccccc1)c1ccccc1 | 2.11% (inactive) | – |
| O=C(Nc1cccc([N+](=O)[O-])c1)c1cc2ccccc2cc1O | -4.5% (inactive) | – |
| Oc1c(Cl)cc(Cl)c2cccnc12 | 1.19% [at 42.5 µM] (inactive) | – |
| CC(=O)S[C@@H]1CC2=CC(=O)CC[C@]2(C)[C@H]2CC[C@@]3(C)[C@@H](CC[C@@]34CCC(=O)O4)[C@H]12 | -1.31% (inactive) | – |
